Experimental data reported in PubChem BioAssay (Tox21).
Values without a mark were called inactive. Inconclusive results are not listed. Where a call stands in place of a potency, no number is given. Active and inactive are the calls of the source. Unless noted, calls come from the whole dose curve; as a rule, active = well fitted curve in the direction sought with a large enough effect in the repeat runs; inconclusive = weak or mixed curves; inactive = no such curve, though single readings can be large; an effect the other way counts as inactive or inconclusive.

What was measured:
[1] = qHTS RealTime-Glo MT Cell Viability Assay in HepG2 cells - 32 hour (AID 1224877); note: nearly all actives have a fitted effect of over 55% in size
Summary of the method: (§1)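 Cells + NanoLuc/prosubstrate dispensed (600 cells/well) → 5 h at 37 C/5% CO2 → compounds in DMSO transferred → 40 h incubation at 37 C, luminescence read at 0, 8, 16, 24, 32, 40 h.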

[2] = A CellTox Green Cytotoxicity Assay to monitor cytotoxicity in HepG2 cells - 24 hour (AID 1224878); note: nearly all actives have a fitted effect of over 45% in size; note: potency is the fitted concentration of half-maximal effect
Summary of the method: (§2)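 Fluorescent DNA-binding dye, 600 HepG2 cells/well, 5 h preincubation then compound in DMSO; same plates read at 0–40 h, 37 C.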

[3] = A CellTox Green Cytotoxicity Assay to monitor cytotoxicity in HepG2 cells - 40 hour (AID 1224879); note: nearly all actives have a fitted effect of over 40% in size
Summary of the method: as §2

[4] = A CellTox Green Cytotoxicity Assay to monitor cytotoxicity in HEK293 cells - 32 hour (AID 1224881); note: nearly all actives have a fitted effect of over 40% in size
Summary of the method: (§3)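 Homogeneous no-lysis format: HEK293 cell suspension mixed with CellTox Green reagent, seeded, incubated 5 h at 37 C/5% CO2, then dosed by pintool with compound in DMSO.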

[5] = A CellTox Green Cytotoxicity Assay to monitor cytotoxicity in HepG2 cells - 0 hour (AID 1224882); note: nearly all actives have a fitted effect of over 35% in size; note: potency is the fitted concentration of half-maximal effect
Summary of the method: as §2

[6] = A CellTox Green Cytotoxicity Assay to monitor cytotoxicity in HepG2 cells - 32 hour (AID 1224883); note: nearly all actives have a fitted effect of over 50% in size
Summary of the method: as §2

[7] = qHTS RealTime-Glo MT Cell Viability Assay in HepG2 cells - 16 hour (AID 1224885); note: nearly all actives have a fitted effect of over 50% in size
Summary of the method: as §1

[8] = qHTS RealTime-Glo MT Cell Viability Assay in HEK293 cells - 24 hour (AID 1224886); note: top concentration of the series differs between compounds; nearly all actives have a fitted effect of over 50% in size
Summary of the method: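 Tox21 10K qHTS, HEK293, 600 cells/well, RealTime-Glo reagent co-dispensed with cells; 5 h preincubation, compound by pintool, 37 C, luminescence at 0–40 h.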

[9] = qHTS RealTime-Glo MT Cell Viability Assay in HEK293 cells - 8 hour (AID 1224887); note: top concentration of the series differs between compounds; nearly all actives have a fitted effect of over 50% in size
Summary of the method: (§4)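 Measured as luminescence from the same continuously cultured HEK293 wells at successive time points (0, 8, 16, 24, 32, 40 h) after compound addition. Reagent present from seeding; dosing at 5 h; incubation 37 C.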

[10] = A CellTox Green Cytotoxicity Assay to monitor cytotoxicity in HEK293 cells - 16 hour (AID 1224888); note: nearly all actives have a fitted effect of over 35% in size
Summary of the method: as §3

[11] = A CellTox Green Cytotoxicity Assay to monitor cytotoxicity in HepG2 cells - 8 hour (AID 1224890); note: nearly all actives have a fitted effect of over 45% in size; note: potency is the fitted concentration of half-maximal effect
Summary of the method: as §2

[12] = qHTS assay to identify small molecule antagonists of the estrogen receptor alpha (ER-alpha) signaling pathway using the BG1 cell line in the presence of 0.1 nM 17-beta-estradiol - cell viability counter screen (AID 1259241); note: nearly all actives have a fitted effect of over 40% in size
Summary of the method: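 Live-cell protease activity (CellTiter-Fluor fluorescence, 30 min) was read in the same wells after VM7Luc4E2 cells had been exposed to compounds with 0.1 nM 17beta-estradiol for 22 hr at 37C.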

[13] = qHTS assay to identify small molecule antagonists of the androgen receptor (AR) signaling pathway using the MDA cell line in the presence of 0.5 nM R1881 - cell viability counter screen (AID 1259242); note: nearly all actives have a fitted effect of over 45% in size
Summary of the method: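 Human breast carcinoma MDA-kb2 cells, cultured without CO2, receive compounds alongside 0.5 nM (final) R1881 agonist. After 16 hr at 37C, viability is taken as live-cell protease signal.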

[14] = qHTS assay to identify small molecule phospholipidosis (PLD) inducers (AID 1259344; active = well fitted curve in the direction sought with a large enough effect; an effect the other way counts as inactive or inconclusive)
Summary of the method: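 Cells (HepG2, 900 per well) attach for 4 h, receive LipidTOX Red and compound together, incubate 24 h at 37 C, are fixed 30 min with paraformaldehyde/Hoechst, then imaged at one site per well.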

[15] = qHTS assay to identify small molecule HDAC inhibitors (AID 1259364);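 note: wild-type HCT-116 cells with endogenous class I/II HDAC activity; top concentration of the series differs between compounds; nearly all actives have a fitted effect of over 45% in size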
Summary of the method: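 After a 2 hr compound incubation (37C, 5% CO2), HCT-116 cells seeded at 1,500/well the day before received HDAC-Glo reagent; signal read as luminescence after 30 min at room temperature.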

[16] = qHTS assay to identify small molecule HDAC inhibitors - cell viability counter screen (AID 1259365)
Summary of the method: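 HCT-116 (wild type), 1,500 cells/well, overnight 37C/5% CO2; compound in DMSO 2hr; CellTiter-Glo 30min RT; luminescence read.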

[17] = qHTS RealTime-Glo MT Cell Viability Assay in HEK293 cells - 0 hour (AID 1224880)
Summary of the method: as §4

[18] = A CellTox Green Cytotoxicity Assay to monitor cytotoxicity in HEK293 cells - 8 hour (AID 1224884); note: nearly all actives have a fitted effect of over 35% in size
Summary of the method: as §3

[19] = qHTS RealTime-Glo MT Cell Viability Assay in HepG2 cells - 0 hour (AID 1224889); note: nearly all actives have a fitted effect of over 50% in size; note: potency is the fitted concentration of half-maximal effect
Summary of the method: as §1

[20] = target: Estrogen receptor (Homo sapiens) (UniProt P03372); assay: qHTS assay to identify small molecule antagonists of the estrogen receptor alpha (ER-alpha) signaling pathway using the BG1 cell line in the presence of 0.1 nM 17-beta-estradiol (AID 1259244); note: nearly all actives have a fitted effect of over 50% in size
Summary of the method: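 Seeding of stripped-serum-adapted VM7Luc4E2 cells, 24 h attachment, compound transfer, then 0.1 nM final 17beta-estradiol; after 22 h incubation, ONE-Glo reagent and luminescence reading.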

Chain of Estrogen receptor (Homo sapiens) (P03372 whole entry, looked up): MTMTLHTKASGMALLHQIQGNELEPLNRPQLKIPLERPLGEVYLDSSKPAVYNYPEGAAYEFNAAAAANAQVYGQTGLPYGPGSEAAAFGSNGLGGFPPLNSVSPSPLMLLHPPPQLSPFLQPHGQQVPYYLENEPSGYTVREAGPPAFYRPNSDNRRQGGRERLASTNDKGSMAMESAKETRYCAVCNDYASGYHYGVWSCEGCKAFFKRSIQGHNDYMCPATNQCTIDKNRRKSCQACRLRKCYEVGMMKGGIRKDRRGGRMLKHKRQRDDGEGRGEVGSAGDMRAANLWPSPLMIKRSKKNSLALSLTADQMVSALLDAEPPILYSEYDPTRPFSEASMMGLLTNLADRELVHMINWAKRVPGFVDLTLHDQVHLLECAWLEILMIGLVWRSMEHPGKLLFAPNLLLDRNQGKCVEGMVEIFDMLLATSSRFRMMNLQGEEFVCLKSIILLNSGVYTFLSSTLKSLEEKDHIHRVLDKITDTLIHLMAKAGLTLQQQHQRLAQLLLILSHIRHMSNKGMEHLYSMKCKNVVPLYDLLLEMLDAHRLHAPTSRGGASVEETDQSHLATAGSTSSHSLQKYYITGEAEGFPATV

SMILES | outcome [1] | Potency [2] | Potency [3] | Potency [4] | Potency [5] | Potency [6] | outcome [7] | Potency [8] | Potency [9] | Potency [10] | Potency [11] | Potency [12] | Potency [13] | outcome [14] | Potency [15] | outcome [16] | outcome [17] | Potency [18] | Potency [19] | Potency [20]
CNCc1ccccc1 | inactive | inactive | inactive | inactive | inactive | inactive | inactive | inactive | inactive | inactive | inactive | inactive | inactive | inactive | inactive | inactive | – | – | – | –
CNC(=O)C(c1ccccc1)c1ccccc1 | inactive | – | – | inactive | inactive | – | inactive | inactive | inactive | inactive | – | inactive | inactive | – | – | inactive | inactive | inactive | inactive | inactive
Cc1cc(C)cc([N+](=O)[O-])c1 | inactive | 55.6 µM (active) | – | inactive | inactive | – | inactive | inactive | inactive | inactive | inactive | inactive | inactive | – | inactive | inactive | inactive | inactive | inactive | inactive
C=CCOc1cc(Cl)ccc1C(=O)NCCN(CC)CC | inactive | inactive | inactive | – | inactive | inactive | inactive | inactive | inactive | inactive | inactive | inactive | inactive | – | inactive | inactive | – | inactive | inactive | –
O=S(=O)(O)SSS(=O)(=O)O | inactive | inactive | inactive | inactive | – | – | inactive | inactive | inactive | inactive | inactive | inactive | inactive | – | inactive | inactive | – | inactive | inactive | –
Cc1oc(=O)oc1CN1CCN(c2cc3c(cc2F)c(=O)c(C(=O)O)c2n3C(C)S2)CC1 (stereo not drawn) | inactive | 0.535 µM (active) | – | inactive | inactive | – | inactive | inactive | inactive | inactive | 0.535 µM (active) | inactive | inactive | inactive | inactive | inactive | – | inactive | inactive | inactive
Oc1ccccc1Cc1ccccc1O | inactive | – | – | – | inactive | – | inactive | – | – | inactive | – | inactive | inactive | – | inactive | inactive | inactive | inactive | inactive | inactive
C=CCOc1c(Br)cc(Br)cc1Br | inactive | inactive | inactive | – | inactive | inactive | inactive | inactive | inactive | inactive | inactive | inactive | inactive | – | inactive | inactive | – | – | inactive | inactive
CCC(C)N (stereo not drawn) | inactive | inactive | inactive | inactive | – | inactive | inactive | inactive | inactive | inactive | inactive | inactive | inactive | – | inactive | inactive | – | inactive | inactive | inactive
C[C@@H]1C[C@H]2[C@@H]3C[C@H](F)C4=CC(=O)C=C[C@]4(C)[C@@]3(F)[C@@H](O)C[C@]2(C)[C@@]1(O)C(=O)CO | inactive | – | inactive | inactive | – | – | inactive | inactive | inactive | inactive | – | inactive | inactive | inactive | inactive | inactive | – | inactive | 21.3 µM (active) | –
CCCCC(CC)CNC(=O)CC(C)OC(=O)CCC(=O)O (stereo not drawn) | inactive | 26.8 µM (active) | – | inactive | 26.8 µM (active) | – | inactive | – | inactive | inactive | 26.8 µM (active) | inactive | inactive | – | inactive | inactive | inactive | – | – | inactive
